Screening results from PubChem.
This excerpt belongs to a sample that is enriched for hits.
RBX1-CUL1 inh: inhibitors of human ROC1-CUL1 ubiquitin ligase activity; inhibition, % at 10 µM; actives 0.6% (n = 140,000); in vitro K48 di-Ub FRET, acceptor:donor ratio, 45 min; AID 1347404, 2020; E3 ubiquitin-protein ligase RBX1 (Homo sapiens) + Cullin-1 (Homo sapiens), P62877+Q13616; in the data active = inhibition above about 25%
Hits are given with their value; i = inactive.

SMILES	RBX1-CUL1 inh
O=C1c2ccccc2C(=O)C(Cl)(Cl)C1(Cl)Cl	i
CCOc1cc(/C=C2/SC(=O)N(C(C)C)C2=O)c(Br)cc1OCC(=O)Nc1ccccc1	i
CCOc1cc(/C=C2\C(=O)NC(=O)N(c3ccc(Cl)cc3)C2=O)cc(Br)c1O	i
Cc1ccc2cc(C3=CCC(=O)O3)ccc2c1	i
CC(C)(C)c1ccc(-c2n[nH]c(=S)n2-c2ccccc2)cc1	i
Cc1cc(C)c(NC(=O)CSc2nc3ccc(NC(=O)CCc4ccccc4)cc3s2)c(C)c1	i
Cn1c2cccc3cccc(c32)[n+]2nc3c(cc12)c1cccc2cccc3c21	95.3
Cc1cc(C(=O)Nc2ccccc2F)no1	i
CN(C)Cc1ccccc1Sc1ccc(O)cc1	i
O=C(Nc1ccc2scnc2c1)c1ccc(C2CCCN2)s1 (stereo unspecified)	99
Cn1c2ccccc2c2cc(/C=C/c3nc4ccccc4s3)ccc21	i
CCC(OC(=O)c1ccc(C)c(NC(C)=O)c1)C(=O)c1ccccc1 (stereo unspecified)	i
COc1ccc(C2CC(c3ccccc3O)=Nc3ccccc3S2)cc1 (stereo unspecified)	i
Cc1ccc2c(c1)CN(Cc1cccc(OCCO)c1)CC(c1ccsc1)O2 (stereo unspecified)	i
O=C1NC(=S)N(c2cccc(Br)c2)C(=O)/C1=C/c1ccc(O)cc1	i
COc1cc2cc(-c3ccccc3)nc(Cc3ccccc3)c2cc1OC	i
O=C1CCC(CCC(=O)N2CCCC(C(=O)c3ccccc3)C2)(Cc2ccc3ccccc3c2)N1 (stereo unspecified)	i
Cc1cc(C)nc(NS(=O)(=O)c2ccc(NC(=O)c3ccc(Cl)cc3Cl)cc2)n1	i
O=C(COC(=O)c1ccc(C(O)c2ccccc2)cc1)c1ccccc1 (stereo unspecified)	32
C/C(=N\N1CCN(C2c3ccccc3-c3ccccc32)CC1)c1ccc(F)cc1	i
COc1cc(/C=C(/C#N)C(=O)O)cc(OC)c1	i
C#CCOc1ccc(/C=C2\C(=O)N(c3ccc(C(=O)OCC)cc3)N=C2C(F)(F)F)cc1OCC	41
CCOc1ccc(N=C2NC(=O)N(N)C2=N)cc1	i
COCCN(C(=O)c1csc2nc(-c3ccc(OC)c(F)c3)cn12)C(C)C	i
COc1ccc(C(=O)/C=C/c2cn(CC(O)CN3CCCCCC3)c3ccccc23)cc1 (stereo unspecified)	i
SMILES	RBX1-CUL1 inh
COc1cccc(Cn2nnc3c2C(=O)c2ccccc2C3=O)c1	i
c1ccc2nc3c(nc2c1)c1ccccc1n3CN1CCCCC1	i
Cc1ccc(C)n1-c1cccc(Cl)c1Cl	i
Cc1ccc(S(=O)(=O)Nc2ccc3c(c2)nc(C)n3Cc2ccccc2)cc1	i
COc1cccc(-c2cc(=O)[nH]c(Nc3ccccc3)n2)c1	i
Cc1ccc(C(CC(=O)NC2CCCCC2)c2ccccc2)c(O)c1C (stereo unspecified)	i
COc1ccc(C2=NCCO2)cc1OC1CCCC1	i
O=C1C(=Cc2cn[nH]c2-c2ccc(F)cc2)C(=O)c2ccccc21	i
CC(=O)N1c2ccccc2C2(O)N=C(C)SC12 (stereo unspecified)	44
S=c1[nH]nc(-c2ccccc2)n1-c1ccc(Cl)cc1	i
COc1ccc(-c2occ(C(=O)O)c2C(=O)O)cc1	47
CC1C(=NC(=S)Nc2ccccc2)C(=O)N(c2ccccc2)N1C (stereo unspecified)	i
Cc1ccc(C(=O)C2C(=N)N(c3ccccc3Cl)C3=C(C(=O)CCC3)C2c2ccc3c(c2)OCO3)cc1 (stereo unspecified)	i
CC(=O)Nc1sc2c(c1C(=O)c1ccccc1)CCCC2	i
COc1cc(/C=N/NC(=O)c2ccc(-c3ccccc3)cc2)c([N+](=O)[O-])cc1OC	i
CCOc1cc(/C=C2/C(=O)N(c3cccc(C(F)(F)F)c3)N=C2C)ccc1OCc1ccccc1	i
CCCCCCCCCCCCCCCCCCOc1ccc(/C=C/C(=O)O)cc1I	i
O=C(COc1ccc(C2CCCCC2)cc1)Nc1ccccc1F	i
O=C1/C(=C\c2cnn(-c3ccccc3)c2)CCC/C1=C/c1cnn(-c2ccccc2)c1	i
Cc1ccccc1-n1ncc(SCc2ccccc2)c(Cl)c1=O	i
CN1C(=O)C(=C/C=C/c2ccco2)C(=O)N(C)C1=S	45
CCCCC(=O)Nc1ccccc1NC(=O)C(C)C	i
CCN(CC)CC(O)COc1ccc(CN(C)Cc2cc(C)no2)cc1OC (stereo unspecified)	i
CCCCCCCCCCCC[n+]1ccc(/C=C/c2ccc(N(C)C)cc2)cc1	62
